Screening data (PubChem)
RmlCD inh mix – RmlC and RmlD coupled enzyme inhibitors, primary screen, biochemical, 384-well, compound mixtures, retest; actives 0.39% (n = 110,000); inhibition, % at 5.5 µM; RmlC/RmlD coupled enzyme inhibition, 384-well mixture HTS; AID 1532, 2009; in the data active means inhibition above about 30%, passing the limit was not always enough; inconclusive means no clear call, values can overlap the other calls
HIV RNase H inh – HIV-1 RT RNase H inhibitors, primary screen, biochemical, fluorescence. Gag-Pol polyprotein (Human immunodeficiency virus type 1 group M subtype B (isolate …. inhibition, % at 10 µM. RT-RNase H RNA/DNA duplex cleavage. actives 1.9% (n = 65,000); in the data active means inhibition above about 50%
RmlCD fluor art – counter-screen for RmlC/RmlD inhibitors: fluorescence artifact, dose response, artefact control, biochemical; shares compounds with RmlCD inh mix; RmlC/RmlD assay fluorescence artifact counter-screen; calls only; actives 96% (n = 360); AID 1696, 2009; call rule not given here;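 further: compound alone with no enzyme and no substrates present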
* = called active by the depositor; i = inactive; ? = inconclusive; nt = no result shown; + = active, no number. The entries come from a sample that favours hits as a whole.

SMILES | RmlCD inh mix | HIV RNase H inh | RmlCD fluor art
Cc1nc2c(sc3nc4c(cc32)COC(C)(C)C4)c(=O)o1 | 41.9* | nt | +
Cc1cccc2cc(CN(Cc3ccccc3)C(=O)c3cccc(F)c3)c(Cl)nc12 | 12.0 | nt | nt
N#Cc1c(-c2ccco2)cc(-c2ccccn2)nc1N | 46.5* | 6.0 | +
O=S(=O)(c1ccccc1)c1nc(-c2cccs2)oc1NCC1CCCO1 (configuration not stated) | -16.2 | -39.0 | nt
Cc1cc(NCCCN2CCOCC2)n2c(nc3ccccc32)c1C#N | 71.4* | -15.4 | +
C=CCn1c(SCC(=O)Nc2cc(C)on2)nc2sc(CC)cc2c1=O | 8.1 | nt | nt
CC1(C)CC(=O)c2sc(N3CCCCC3)nc2C1 | -4.5 | -0.6 | nt
CC(=O)Oc1cc2oc(=O)c3c(c2cc1Cl)CCC3 | nt | -12.3 | +
O=c1cc(C(F)(F)F)c2sc(N3CCCCC3)nc2[nH]1 | 64.8* | 0.1 | +
Brc1ccc([C@H]2CN3CCSC3=N2)cc1 | 15.0 | nt | nt
COc1cccc(/C=C/c2nc3c(cnn3-c3ccccc3)c(=O)[nH]2)c1 | nt | nt | +
C=CCN1C=C2C(=O)C(C)(OC(=O)c3ccco3)C(=O)C(C=C)=C2C=C1C1CC1 (configuration not stated) | -10.6 | nt | nt
CC1=C(C#N)C(c2cccnc2)C2=C(CCCC2=O)N1 (configuration not stated) | 32.1* | nt | +
CCO[C@H]1OC(C(=O)N2CCN(C)CC2)=C[C@@H](c2ccc(Br)cc2)[C@@H]1CCCO | 9.0 | nt | nt
CCOC(=O)Cc1cc(=O)[nH]c(/N=C(/NC(=O)c2ccccc2)Nc2ccccc2C(F)(F)F)n1 | 1.2 | nt | nt
CNC(=O)c1ccc(-c2ccc(OC)cc2)s1 | 85.3* | nt | +
CCOC(=O)C1CCCN(C(=O)c2ccc(C)cc2O)C1 (configuration not stated) | -9.7 | nt | nt
CCOC(=O)c1cnn(-c2nc(-c3cccc(F)c3)cs2)c1C(F)(F)F | -1.6 | nt | nt
CC1=C(C(=O)Nc2ccc(Cl)cc2)C(c2ccncc2)C(C#N)=C(SCC(N)=O)N1 (configuration not stated) | -10.0 | nt | nt
O=C1[C@H](CC[C@H](O)c2ccc(F)cc2)[C@@H](c2ccc(O)cc2)N1c1ccc(F)cc1 | -7.4 | nt | nt
COc1ccc(CC(=O)NC2CC(C)(C)NC(C)(C)C2)cc1 | -0.1 | nt | nt
CCOC(=O)c1nn(-c2ccc(Cl)cc2)c2nc(CC)c(C#N)c(=O)n12 | 84.9* | nt | +
Cc1oc2ccccc2c1-c1cn2c(n1)SCC2 | 51.9* | 3.5 | +
NC(=O)CC[C@@H]1NC(=O)C(Cc2ccc(O)cc2)NC(=O)c2cc([N+](=O)[O-])cc(F)c2NCCC[C@@H](C(N)=O)NC1=O (some centres not stated) | 9.0 | nt | nt
CNC(=O)c1ccc(-c2ccc(F)cc2)s1 | 7.9 | nt | nt
SMILES | RmlCD inh mix | HIV RNase H inh | RmlCD fluor art
C=CCOC(=O)C1=C(C)NC(SCC)=C(C#N)C1c1ccc(Cl)cc1 (configuration not stated) | 4.7 | nt | nt
CCc1cc(=O)oc2cc(OC(C)=O)cc(OC(C)=O)c12 | nt | -5.0 | +
Cc1ccc2nc3c(cc(C#N)c(=O)n3-c3nccs3)c(=O)n2c1 | 106.6* | -12.0 | +
CC(C)(C)NC(=O)CN(C(=O)C1(C)CC(=O)N=C2C=CC=CN21)C1CCCC1 (configuration not stated) | 39.2* | 0.2 | +
CCC1/C(=N\O)CC(c2ccco2)NC1c1ccco1 (configuration not stated) | -10.2 | nt | nt
COc1ccccc1NS(=O)(=O)c1cc(C(=O)N2CC(C)CC(C)C2)ccc1C (configuration not stated) | -3.7 | nt | nt
COc1ccc(-c2nc(C#N)c(NCCCN3CCOCC3)o2)cc1 | nt | -3.8 | nt
CCN1C(=O)N[C@@H](CCc2ccccc2)[C@@H](C(=O)OC)[C@H]1C | 6.1 | nt | nt
Cc1[nH]c2ccccc2c1C(=O)CSc1nc2cc(S(=O)(=O)N3CCCCC3)ccc2o1 | 0.8 | 36.1 | nt
C=CCn1c(=N)c(C(=O)NCCCOC)cc2c(=O)n3ccccc3nc21 | 66.0* | -10.2 | +
COC(=O)Cc1c(C)c2ccc(OC(=O)c3ccco3)cc2oc1=O | + | -16.6 | +
COc1cc(-c2nn3c(-c4ccccn4)nnc3s2)cc(OC)c1OC | -5.2 | -11.0 | nt
Cc1nc(NC(=O)/C=C/c2ccccc2)sc1C(=O)Nc1ccccc1Cl | 37.4* | nt | +
COC(=O)c1ccc(-c2sc3nc(N4CCOCC4)c4c(c3c2N)CCCC4)o1 | 116.4* | 18.8 | +
Cc1cc(NC(=O)CSc2nc(C(C)C)nc3sc(C)c(C)c23)no1 | 3.9 | -2.4 | nt
CCn1nc(Cc2cccc3ccccc23)c(C#N)c1N | -10.4 | nt | nt
CC(C)CCNC(=O)c1onc(CSc2ccc(F)c(F)c2)c1C(=O)NCCC(C)C | -5.7 | nt | nt
O=C1CC(N2CCN(Cc3ccccc3)CC2)C(=O)N1c1ccccc1 (configuration not stated) | -7.0 | 12.5 | nt
CCN1CCN(c2ccc(NC(=O)C(C)C)cc2Cl)CC1 | -6.8 | nt | nt
CCOC(=O)c1sc(=S)n(-c2ccc(Cl)cc2)c1C | 4.6 | nt | nt
CCc1cc2c(=O)c(Oc3ccccc3F)c(C)oc2c(CN(C)C)c1O | 72.5* | 3.4 | +
Cc1c(C(=O)NC2=NCCS2)oc2ccccc12 | 7.9 | -17.4 | nt
CN(C)c1c2ccccc2nc2c(F)c(F)c(F)c(F)c12 | nt | nt | +
CCOC(=O)N1CCC(NC(=O)c2cccc3c2C(=O)N(c2ccc(OC)cc2)C3)CC1 | 7.8 | 40.3 | nt
Brc1ccccc1-c1nnc2sc(-c3ccc4c(c3)OCCO4)nn12 | 3.2 | -85.9 | nt
SMILES | RmlCD inh mix | HIV RNase H inh | RmlCD fluor art
COc1cc(C)ccc1OCCCON1C(=O)CCC1=O | 2.9 | nt | nt
COc1ccc2nc(C3CCCCC3)c3c(c2c1)CCC3 | -19.8 | nt | nt
COc1cc(-c2nnc3sc(C4CCCCC4)nn23)cc(OC)c1OC | 8.4 | -21.9 | nt
C/C(=N\NC(=O)c1cccc(S(=O)(=O)Nc2ccccc2Cl)c1)c1ccc(-n2ccnc2)cc1 | -1.4 | nt | nt
CC1=CC2=NC(=O)CC(C)(C(=O)N(CC(=O)NC(C)(C)C)C3CCCC3)N2C=C1 (configuration not stated) | 5.6 | -1.1 | nt
COCCCNC(=O)c1cc2c(=O)n3cccc(C)c3nc2n(C(C)C)c1=N | 63.8* | -21.1 | +
CC1CCN(C(=O)C2CCN(S(=O)(=O)c3cccc4nonc34)CC2)CC1 | -7.8 | nt | nt
C=C(C)C(=O)Nc1cccc(C2=NOC3(C2)C[C@H](C(N)=O)N(C(=O)c2ccccc2C(=O)c2ccccc2)C3)c1 (some centres not stated) | 21.5 | nt | nt
O=C(COC(=O)C1CCN(S(=O)(=O)c2cccs2)CC1)c1cc2ccccc2o1 | 4.9 | 47.8 | nt
Cc1ccc2nc3c(cc(C#N)c(=O)n3CC3CCCO3)c(=O)n2c1 (configuration not stated) | 105.5* | -12.1 | +
CCCN(CC1CC1)c1nc(C)nc(Nc2c(Cl)cc(Cl)cc2Cl)c1Cl | 7.4 | nt | nt
COc1ccc(C[C@H]2CN3C(=NC[C@@H]3Cc3ccc(O)cc3)N2C[C@H](C)NC(=O)c2ccc(C)c(Br)c2)cc1 | 3.9 | nt | nt
CCCCC(=O)N(Cc1ccc(-c2ccccc2-c2nn[nH]n2)cc1)[C@H](C(=O)O)C(C)C | -17.6 | nt | nt
O=C(c1ccc(=O)oc1)N1CCOCC1 | nt | 1.8 | nt
O=C(Oc1ccc2c3c(c(=O)oc2c1)CCC3)c1ccco1 | 187.0* | nt | +
CN(C)CCNC(=O)c1coc(=O)c(Br)c1 | 61.9* | -3.4 | +
CC(C)(O[C@@H]1O[C@H](CO)[C@@H](O)[C@H](O)[C@H]1O)[C@H]1Cc2cc3ccc(=O)oc3cc2O1 | 56.4* | nt | +
CC(=O)N1[C@H](C)C=C[C@]1(Cc1ccccc1)C(=O)O | -19.9 | nt | nt
CN(C(=O)c1cccnc1)c1nnc(-c2ccccn2)s1 | 42.5* | -5.1 | +
Cc1c(C(=O)NN2CCCCC2)nn(-c2ccc(Cl)cc2Cl)c1-c1ccc(I)cc1 | -6.1 | nt | nt
COc1cccc(-c2nc(CS(=O)CC(=O)NCc3ccccc3Cl)c(C)o2)c1 (configuration not stated) | -4.1 | -7.2 | nt
